Laboratory results from PubChem BioAssay (NCI).
About 83,000 compounds went through this panel and 20% of them were active in at least one assay; those are over-represented in the sample as a whole.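 Interpretation: 100, growth as untreated; towards 0, rising growth inhibition; 0, no net growth; 0 to -100, cell death. Compounds scoring below 10 were considered active.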 Calls of active or inactive are those of the source.

System: SF-295 CNS
Assay: NCI-60 one-dose screen, 48 h (100 = growth as untreated, 0 = no growth, -100 = all killed)
Details: 10 µM unless noted

| Compound | growth |
| --- | --- |
| CC1=CCc2ccccc21 | 101% (inactive) |
| O=C1Nc2ccccc2/C1=C/C(=O)c1ccc(N2CCCCC2)cc1 | 103% (inactive) |
| COc1ccc2nc3c(cc2c1)C(=O)CC(c1ccccc1)C3 (configuration not stated) | 31% (inactive) |
| Oc1ccc(N=Nc2nccs2)c(O)c1 | 40.3% (inactive) |
| Cc1cc(-c2ccc(N=Nc3c(S(=O)(=O)O)cc4cc(S(=O)(=O)O)cc(N)c4c3O)c(C)c2)ccc1N=Nc1cc(S(=O)(=O)O)c2ccccc2c1O | 103% (inactive) |
| C#CCNC(=O)CC[C@]1(C)[C@H]2CC[C@@H]3[C@@H]([C@@](C)(O)CCC=C(C)C)CC[C@@]3(C)[C@]2(C)CC[C@H]1C(=C)C | 49% [100 µM] (inactive) |
| CC(=O)Nc1ccc2nc3ccc(NC(C)=O)cc3[n+](-c3ccccc3)c2c1 | 121% (inactive) |
| CCN(CC)CCCCCCNc1cccc2cc(Br)cnc12 | 84.8% (inactive) |
| COc1ccc(NC(=S)NNc2ccc(-c3ccc(OC)c(OC)c3)nn2)cc1 | 101% (inactive) |
| O=[N+]([O-])c1cc([N+](=O)[O-])c(NN=C(c2ccc(O)cc2)c2ccc(O)cc2)cc1Cl | 104% (inactive) |
| CC(C)C1=NOC(=O)C1=Cc1cn(-c2ccccc2)nc1-c1cccc([N+](=O)[O-])c1 | 99.1% (inactive) |
| C=C(C)[C@@H]1CC[C@]2(C(=O)NCCNCCNCCN)CC[C@]3(C)[C@H](CC[C@@H]4[C@@]5(C)CC[C@H](O)C(C)(C)[C@@H]5CC[C@]43C)[C@@H]12 | -84.7% [100 µM] (active) |
| O=C1COCCN1c1ccc(Nc2nc(Cl)nc(N3CCOCC3)n2)cc1 | 94.4% (inactive) |
| Cn1cc(-c2noc(-c3cn(C)c4ncc(F)cc34)n2)c2cc(Br)ccc21 | 84.6% (inactive) |
| CC1(C)NCCC[C@]2(C)[C@H]3C=CC4=C5C[C@](C)(CO)CC[C@]5(C)CC[C@@]4(C)[C@]3(C)CC[C@@H]12 | -90.1% [100 µM] (active) |
| CCCC(NC(=O)OCc1ccccc1)C(=O)O (configuration not stated) | 92.3% (inactive) |

| Compound | growth |
| --- | --- |
| CC(C)C1=NOC(=O)C1=Cc1cn(-c2ccccc2)nc1-c1ccc(Cl)cc1 | 96.9% (inactive) |
| COc1cc(OC)cc(C(=O)Nc2cc(-c3cccnc3)nc(NCCCN3CCOCC3)n2)c1 | 101% (inactive) |
| Brc1ccc2c(c1)CN(C1CCCCC1)CO2 | 104% (inactive) |
| CC/C=C(\C)C(CCC)(CN=O)C(=O)OCC (configuration not stated) | 112% (inactive) |
| O=C(Nc1ccc(F)cc1)c1ccccc1 | 93.4% (inactive) |
| O=C(O)c1cccc(CN2CCN(c3cc4c(cc3F)c(=O)c(C(=O)O)cn4C3CC3)CC2)c1O | 104% (inactive) |
| COC(=O)c1c(C)[nH]c(/C=C2\N=C(c3ccc[nH]3)C=C2OC)c1C | -56.7% (active) |
| C=CCCC1(C)NC(=O)NC1=O (configuration not stated) | 95.7% (inactive) |
| O=[N+]([O-])c1cccc(N=NNc2cccc([N+](=O)[O-])c2)c1 | 95.6% (inactive) |
| Cc1ccc(N)c(O)c1 | 121% (inactive) |
| CCN(CC)c1ccc2cc(NC(=O)OCCNC(=O)CCNC(=O)[C@H](CC(C)C)NC(=O)C(C)(C)NC(=O)C(C)(C)NC(=O)[C@H](CC(C)C)NC(=O)CCNC(=O)C(C)(C)NC(=O)[C@H](CC(C)C)NC(=O)CCNC(=O)[C@@](C)(CC)NC(=O)[C@H](C)NC(=O)CCNC(=O)C(C)(C)NC(=O)[C@H](C)NC(=O)[C@@H]3CCCN3C(=O)[C@@](C)(CC)NC(=O)[C@H](Cc3ccccc3)NC(=O)C3CCCN3C(=O)C(C)(C)NC(=O)C3CCCN3C(=O)C(C)(C)NC(C)=O)c(=O)oc2c1 (some centres not stated) | -84.7% (active) |
| COC(=O)[C@]12CCC(C)(C)C[C@H]1C1=CC[C@@H]3[C@@]4(C)C/C(=C/c5cccnc5)C(=O)C(C)(C)[C@@H]4CC[C@@]3(C)[C@]1(C)CC2 | -29.8% [100 µM] (active) |
| CC(C)[C@H]1COC(=O)N1[C@@H]1C(=O)N([C@@H](CCC(=O)N2CCN(C3CCCC3)CC2)C(=O)N[C@@H]2CCCc3ccccc32)[C@@H]1/C=C/c1cccc(Cl)c1 | 54% (inactive) |
| CCN=Cc1c(O)c(O)c(C(C)C)c2cc(C)c(-c3c(C)cc4c(C(C)C)c(O)c(O)c(C=NCC)c4c3O)c(O)c12 | 29.5% (inactive) |
| O=c1cc(-c2ccccc2)oc2c(O)c(O)ccc12 | 64.5% (inactive) |
| COc1ccc(C2NC(=O)C(C#N)c3c2sc2c(F)cccc32)cc1 (configuration not stated) | 30.5% (inactive) |
